The results in this text go back to PubChem BioAssay (Tox21).

Assay [1] can be described thus: qHTS assay to identify small molecule antagonists of the androgen receptor (AR) signaling pathway using the MDA cell line in the presence of 0.5 nM R1881 - cell viability counter screen (AID 1259242). Also: nearly all actives have a fitted effect of over 45% in size. An outline of the steps: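 R1881 at 0.5 nM final stimulated MDA-kb2 cells during 16 hr compound treatment at 37C. Cytotoxicity read: CellTiter-Fluor fluorescence after 30 min.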

The nature of assay [2]: qHTS assay to identify small molecule HDAC inhibitors (AID 1259364). Also: potency is read from the fitted curve at half-maximal effect.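 Also: wild-type HCT-116 cells with endogenous class I/II HDAC activity; nearly all actives have a fitted effect of over 45% in size.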 The essentials:
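Relative class I and II HDAC activity is taken from the luminogenic signal in HCT-116 cells, with compound exposure 2 hr and reagent development 30 min at room temperature.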
A general note: In qHTS, concentration-response curves come from the screen itself.

Assay [3] in a line: qHTS assay to identify small molecule agonists of the sonic hedgehog signaling (Shh) pathway - cell viability counter screen (AID 1259366). Also: nearly all actives have a fitted effect of over 50% in size. An outline of the steps:
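CellTiter-Fluor fluorescence read-out, 1 hr at 37C, added after 23hr compound exposure. Cells: 3T3 Gli1-Luc, an NIH/3T3 clone with stably integrated Gli1-Luc reporter, plated 4hr before compound.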

The nature of assay [4]: qHTS assay to identify small molecule antagonists of the sonic hedgehog signaling (Shh) pathway - cell viability counter screen (AID 1259367). Also: nearly all actives have a fitted effect of over 55% in size. An outline of the steps:
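Cells: 3T3 Gli1-Luc, 2,000/well, 4 hr pre-incubation. Compounds in DMSO, then conditioned medium. Incubation 24 hr, 37C, 5% CO2. CellTiter-Fluor at 23 hr, 1 hr, fluorescence.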

Assay [5] is described as follows: qHTS assay to identify small molecule agonists of the sonic hedgehog signaling (Shh) pathway (AID 1259368; calls by dose curve;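 also: NIH/3T3-derived 3T3Gli1-Luc cells carrying a stable Gli1-driven firefly luciferase reporter; series mostly up to about 92 µM; nearly all actives have a fitted effect of over 15% in size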). The essentials:
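Mouse fibroblast (NIH/3T3) reporter cells with stably integrated Gli1-Luc were treated 24 hr with compound; firefly luciferase luminescence served as the read-out.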

A short description of assay [6]: qHTS assay to identify small molecule antagonists of the sonic hedgehog signaling (Shh) pathway (AID 1259369; calls by dose curve; also: nearly all actives have a fitted effect of over 45% in size; also: potency is read from the fitted curve at half-maximal effect). An outline of the steps: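 Conditioned medium drives Shh signalling in 3T3Gli1-Luc cells; compounds in DMSO co-applied, 24hr at 37 C, then luciferase luminescence.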
The target of assay [7] is Estrogen receptor beta (Homo sapiens) (UniProt Q92731). Put plainly: qHTS assay to identify small molecule agonists of the estrogen receptor beta (ER-beta) signaling pathway (AID 1259377; active = well fitted activation curve with a large enough effect in the signal ratio in the repeat runs, not every such curve was filed as active; the % refers to the signal ratio). The essentials:
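Beta-lactamase reporter readout: fluorescence of LiveBLAzer B/G FRET substrate after 2 h at room temperature, following 16 h compound treatment of ER-beta-UAS-bla HEK293T cells at 37C in 2% charcoal-stripped FBS medium.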

The target is the same in assay [8]. Put plainly: qHTS assay to identify small molecule antagonists of the estrogen receptor beta (ER-beta) signaling pathway (AID 1259378; active = well fitted inhibition curve with a large enough effect in the signal ratio in the repeat runs, not every such curve was filed as active; the % refers to the signal ratio; also: potency is read from the fitted curve at half-maximal effect). An outline of the steps: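 Antagonist mode: compounds added to beta-lactamase reporter HEK293T ER-beta-UAS cells stimulated with E2 (1nM final), 16 hr at 37C. LiveBLAzer B/G FRET substrate, 2 hours room temperature, fluorescence read-out.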

Assay [9] can be described thus: qHTS assay to identify small molecule agonists of the androgen receptor (AR) signaling pathway in the presence of an antagonist - cell viability counter screen (AID 1259379).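 Also: MDA-kb2 human breast cancer cells carrying an MMTV luciferase reporter; series mostly up to about 92 µM; nearly all actives have a fitted effect of over 25% in size.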 The essentials: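 A CellTiter-Fluor read-out measured viability of MDA-kb2 reporter cells (MMTV promoter with AR and GR response elements). Treatment: nilutamide 3.0uM final with compounds at 15 concentrations, 16 hr, 37C, 0% CO2.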

The nature of assay [10]: qHTS assay to identify small molecule agonists of the estrogen receptor beta (ER-beta) signaling pathway - cell viability counter screen (AID 1259380). Also: nearly all actives have a fitted effect of over 30% in size. Also: potency is read from the fitted curve at half-maximal effect. The essentials: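 Cells used were ER-beta-UAS-bla HEK293T in medium with 2% charcoal-stripped FBS. They were treated for 16 hr at 37C. Viability came from CellTiter-Glo luminescence.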
Assay [11] can be described thus: qHTS assay to identify small molecule antagonists of the estrogen receptor beta (ER-beta) signaling pathway - cell viability counter screen (AID 1259382). Also: series mostly up to about 92 µM; nearly all actives have a fitted effect of over 55% in size. The essentials: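 Agonist-stimulated (1nM E2) ER-beta-UAS-bla HEK293T cells are incubated with library compounds for 16 hr at 37C. Cell viability is then assessed in the reporter-assay wells by adding CellTiter-Glo and reading luminescence after 30 min.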

Assay [12] is described as follows: qHTS assay to identify small molecule agonists or antagonists of the thyroid stimulating hormone receptor (TSHR) signaling pathway - wild type cell line counter screen (AID 1259384; calls by dose curve). An outline of the steps: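 Counter screen in untransfected Hek293: compounds (15-point titration, triplicate) plus phosphodiesterase inhibitor Ro20-1724 added after 18 h plating; 30 min RT. Intracellular cAMP via competitive d2/cryptate immunoassay, 1 h incubation.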

Assay [13] deals with Thyrotropin receptor (Homo sapiens) (UniProt P16473). Briefly: qHTS assay to identify small molecule antagonists of the thyroid stimulating hormone receptor (TSHR) signaling pathway (AID 1259385; calls by dose curve; also: nearly all actives have a fitted effect of over 20% in size). An outline of the steps: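 Antagonist mode: compound-treated TSHR-expressing HEK293 cells were stimulated with 1.5 ng/mL TSH (final) in presence of Ro20-1724 for 30 min at RT. HTRF cAMP detection after 1 h; each compound tested at 15 concentrations, triplicate.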

Assay [14] in a line: qHTS assay to identify small molecule agonists of the estrogen receptor alpha (ER-alpha) signaling pathway in the presence of an antagonist - cell viability counter screen (AID 1259386).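 Also: series mostly up to about 92 µM; cells exposed to compounds for 22 h at 37 °C before the viability read; nearly all actives have a fitted effect of over 30% in size.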 The essentials: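 ICI-182,780 at 10.0nM final accompanies the compound titration (15 concentrations, 22hr, 37C) on VM7Luc4E2 cells. The CellTiter-Fluor fluorescence readout runs in the same wells as the luciferase assay.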

For assay [15], the target named is Androgen receptor (Homo sapiens) (UniProt P10275). Put plainly: qHTS assay to identify small molecule agonists of the androgen receptor (AR) signaling pathway in the presence of an antagonist (AID 1259381; calls by dose curve; also: nearly all actives have a fitted effect of over 15% in size). The essentials: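 Using human MDA-kb2 cells with an MMTV promoter–luciferase construct (AR and GR response elements), agonist activity is scored under 3.0uM nilutamide (final) co-treatment; 16hr incubation, 37C, luminescence readout via ONE-Glo.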

Assay [16] is described as follows: qHTS assay to identify small molecule HDAC inhibitors - cell viability counter screen (AID 1259365). Also: series mostly up to about 92 µM; nearly all actives have a fitted effect of over 50% in size. An outline of the steps:
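HCT-116 (wild type), 1,500 cells/well, overnight 37C/5% CO2; compound in DMSO 2hr; CellTiter-Glo 30min RT; luminescence read.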

Assay [17] has as its target Estrogen receptor (Homo sapiens) (UniProt P03372). Briefly: qHTS assay to identify small molecule agonists of the estrogen receptor alpha (ER-alpha) signaling pathway in the presence of an antagonist (AID 1259383; calls by dose curve; also: top concentration of the series differs between compounds; nearly all actives have a fitted effect of over 15% in size). The essentials:
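Using VM7Luc4E2 cells seeded 24hr before treatment, antagonist ICI-182,780 (10.0nM final) was added, followed by compounds at 15 concentrations. Plates incubated 22hr; ONE-Glo luminescence quantified reporter activity.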

Molecules are shown by their SMILES. A number with no mark means an inactive call. Results filed as inconclusive are left out. Active and inactive are the calls of the source. Unless noted, calls follow the shape of the dose curve; as a rule, active = well fitted curve in the direction sought with a large enough effect in the repeat runs; inconclusive = weak or mixed curves; inactive = no such curve, though single readings can be large; an effect the other way counts as inactive or inconclusive.

Thyrotropin receptor (Homo sapiens), sequence (P16473 whole entry, looked up): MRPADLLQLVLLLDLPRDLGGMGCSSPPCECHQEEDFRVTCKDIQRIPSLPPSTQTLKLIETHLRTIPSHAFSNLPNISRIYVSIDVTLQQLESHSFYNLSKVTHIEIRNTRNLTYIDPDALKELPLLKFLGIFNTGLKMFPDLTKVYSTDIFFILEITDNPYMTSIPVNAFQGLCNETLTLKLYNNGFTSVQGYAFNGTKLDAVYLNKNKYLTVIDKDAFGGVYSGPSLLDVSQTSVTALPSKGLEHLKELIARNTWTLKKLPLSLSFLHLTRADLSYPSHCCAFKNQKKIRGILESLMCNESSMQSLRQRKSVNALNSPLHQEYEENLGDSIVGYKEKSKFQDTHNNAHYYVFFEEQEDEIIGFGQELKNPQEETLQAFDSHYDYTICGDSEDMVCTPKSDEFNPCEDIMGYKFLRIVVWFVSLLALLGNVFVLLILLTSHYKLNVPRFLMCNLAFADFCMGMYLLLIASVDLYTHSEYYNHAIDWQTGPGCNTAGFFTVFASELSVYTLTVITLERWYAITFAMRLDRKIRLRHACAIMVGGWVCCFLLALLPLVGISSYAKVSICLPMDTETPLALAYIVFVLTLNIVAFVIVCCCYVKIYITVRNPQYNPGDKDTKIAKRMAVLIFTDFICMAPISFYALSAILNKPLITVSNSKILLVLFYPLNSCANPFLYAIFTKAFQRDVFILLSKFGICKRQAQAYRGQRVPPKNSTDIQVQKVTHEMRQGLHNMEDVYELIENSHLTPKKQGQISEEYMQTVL
Estrogen receptor (Homo sapiens), sequence (P03372 whole entry, looked up): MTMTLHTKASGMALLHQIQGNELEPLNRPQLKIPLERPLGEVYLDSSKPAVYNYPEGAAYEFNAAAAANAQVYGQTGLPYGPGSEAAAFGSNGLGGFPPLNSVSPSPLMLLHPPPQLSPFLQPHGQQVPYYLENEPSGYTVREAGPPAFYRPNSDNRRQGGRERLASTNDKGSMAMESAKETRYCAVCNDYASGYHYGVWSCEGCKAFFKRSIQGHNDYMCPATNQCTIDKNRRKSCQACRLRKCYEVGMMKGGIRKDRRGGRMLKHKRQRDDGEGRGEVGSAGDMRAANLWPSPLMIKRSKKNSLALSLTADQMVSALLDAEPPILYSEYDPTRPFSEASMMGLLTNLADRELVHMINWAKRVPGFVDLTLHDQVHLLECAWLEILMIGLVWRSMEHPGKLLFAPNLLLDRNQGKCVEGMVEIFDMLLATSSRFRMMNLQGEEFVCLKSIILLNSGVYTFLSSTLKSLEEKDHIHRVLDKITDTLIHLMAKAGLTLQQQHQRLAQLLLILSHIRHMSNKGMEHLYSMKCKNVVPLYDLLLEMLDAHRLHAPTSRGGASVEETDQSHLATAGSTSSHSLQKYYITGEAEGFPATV
Estrogen receptor beta (Homo sapiens), sequence (Q92731 whole entry, looked up): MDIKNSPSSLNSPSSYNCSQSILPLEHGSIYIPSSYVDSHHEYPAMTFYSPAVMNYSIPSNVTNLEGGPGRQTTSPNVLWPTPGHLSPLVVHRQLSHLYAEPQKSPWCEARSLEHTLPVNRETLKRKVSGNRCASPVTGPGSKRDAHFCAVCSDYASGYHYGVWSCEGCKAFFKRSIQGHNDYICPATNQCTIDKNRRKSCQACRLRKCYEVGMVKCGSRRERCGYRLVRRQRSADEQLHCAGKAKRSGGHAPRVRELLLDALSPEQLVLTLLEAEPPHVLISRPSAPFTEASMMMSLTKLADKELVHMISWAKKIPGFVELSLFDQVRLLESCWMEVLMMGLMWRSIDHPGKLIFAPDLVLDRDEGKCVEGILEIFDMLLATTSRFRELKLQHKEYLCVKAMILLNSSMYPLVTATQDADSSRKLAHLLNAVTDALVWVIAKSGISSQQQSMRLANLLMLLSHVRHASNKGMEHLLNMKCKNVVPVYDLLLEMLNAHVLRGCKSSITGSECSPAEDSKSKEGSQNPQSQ
Androgen receptor (Homo sapiens), sequence (P10275 whole entry, looked up): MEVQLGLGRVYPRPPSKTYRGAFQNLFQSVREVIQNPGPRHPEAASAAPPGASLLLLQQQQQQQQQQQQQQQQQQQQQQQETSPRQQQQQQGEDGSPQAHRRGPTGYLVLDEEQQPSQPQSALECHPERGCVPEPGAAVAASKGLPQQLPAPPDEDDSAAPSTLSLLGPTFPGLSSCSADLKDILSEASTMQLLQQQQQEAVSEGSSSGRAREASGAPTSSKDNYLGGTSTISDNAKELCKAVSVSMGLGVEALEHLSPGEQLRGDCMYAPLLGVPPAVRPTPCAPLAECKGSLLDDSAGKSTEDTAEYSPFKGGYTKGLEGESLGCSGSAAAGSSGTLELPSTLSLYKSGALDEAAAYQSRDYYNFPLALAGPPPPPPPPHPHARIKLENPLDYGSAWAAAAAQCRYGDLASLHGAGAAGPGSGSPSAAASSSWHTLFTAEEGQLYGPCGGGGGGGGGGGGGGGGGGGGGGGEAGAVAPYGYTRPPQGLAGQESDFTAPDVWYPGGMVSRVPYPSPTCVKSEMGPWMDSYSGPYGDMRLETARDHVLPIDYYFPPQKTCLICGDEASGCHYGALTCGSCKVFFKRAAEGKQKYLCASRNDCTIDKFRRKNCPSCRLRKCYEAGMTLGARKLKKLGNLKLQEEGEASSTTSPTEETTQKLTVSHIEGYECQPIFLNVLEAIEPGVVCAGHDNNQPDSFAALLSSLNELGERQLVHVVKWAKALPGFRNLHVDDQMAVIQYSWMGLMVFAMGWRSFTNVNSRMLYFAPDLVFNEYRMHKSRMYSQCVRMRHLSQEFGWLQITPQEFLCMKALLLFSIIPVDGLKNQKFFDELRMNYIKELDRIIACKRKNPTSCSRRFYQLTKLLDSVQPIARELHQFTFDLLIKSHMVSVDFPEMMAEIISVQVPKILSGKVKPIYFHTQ

In the case of `COC(=O)c1ccc(OC)cc1`, the outcome in assay [1], in assay [7], in assay [11] and in [12] was inactive. Further, the Potency entry in assay [2], in assay [3], in [4], in [5], in assay [6] and in assay [8] was “inactive” throughout. The Potency result in assay [9], in [10], in [13] and in assay [14] was “inactive” each time.
With `CCC1(C)NC(=O)NC1=O` (configuration not stated), the result in assay [1], in [11] and in assay [12] was inactive. The Potency entry in assay [2], in [3], in [4], in assay [5], in [6] and in [9] was “inactive” throughout. Also, the Potency entry in [10], in [13] and in [14] was “inactive” in each case.
For the compound `CCC(=O)c1ccc2c(c1)N(CCCN(C)C)c1ccccc1S2`, the result in [1] was inactive. Further, the Potency result in [2], in assay [3], in assay [4], in [5], in assay [6] and in assay [15] was “inactive” each time. For the same compound, the Potency entry in assay [14] was “inactive”. For the same compound, the Potency in assay [8] was 26.6 µM (active); in assay [10], 29.8 µM (active).
Consider `CCOC(=O)CS`, for which the outcome in [1], in assay [16] and in assay [12] was inactive. Further, the Potency is 25 µM (active) in assay [2], 19.9 µM (active) in assay [6] and 70.5 µM (active) in assay [10]. Also, the Potency entry in assay [3], in [5], in [9], in assay [13] and in assay [14] was “inactive” each time.
As for `CO[Si](C)(C)OC`, the result in assay [1], in assay [7], in assay [11] and in assay [12] was inactive. Also, the Potency result in assay [2], in [3], in assay [4], in assay [5], in assay [6] and in assay [8] was “inactive” throughout. Moreover, the Potency result in [9], in [10], in [17], in [13] and in assay [14] was “inactive” each time.
Turning to `CN(CCCN1c2ccccc2CCc2ccccc21)CC(=O)c1ccc(Cl)cc1`, the result in assay [1], in assay [16] and in assay [12] was inactive. The Potency result in [2], in assay [3], in assay [4], in assay [5], in assay [9] and in assay [17] was “inactive” throughout. In addition, in assay [14], the Potency result was “inactive”. Also, the Potency in assay [6] is 26.6 µM (active).
`O=C(O[C@@H](C(=O)O)[C@@H](OC(=O)c1ccccc1)C(=O)O)c1ccccc1`: the result in assay [1] and in [11] was inactive. Besides, the Potency result in [2], in assay [3], in assay [4], in assay [5], in [6] and in assay [8] was “inactive” throughout. The Potency entry in assay [9], in [10], in [17] and in [14] was “inactive” in each case.
`CCCC1CCC(=O)O1` (configuration not stated): the outcome in [1], in [11] and in assay [12] was inactive. For the same compound, the Potency result in assay [2], in assay [3], in [4], in assay [5], in assay [6] and in assay [9] was “inactive” throughout. Moreover, the Potency entry in assay [10], in assay [13] and in assay [14] was “inactive” throughout.
